The sample as a whole holds a higher share of hits than the screen did.
FBPA Giardia inh – qHTS Assay for Inhibitors of Fructose-1,6-bisphosphate Aldolase from Giardia Lamblia. A8B2U2. purified Giardia FBPA. Potency, µM (highest dose often 59.6 µM), inactives show at the top dose activity, negative = inhibition, actives largely listed as inhibitors. 0.71% of 290,000 active. AID 2451, 2010; further: potency means the concentration at half of the fitted maximal effect; on the % scale 0 is the no-effect control and ±100 the full control effect; nearly all actives have a fitted effect of over 55% in size
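Giardia FBPA (40 nM reagent) was preincubated 10 min at RT with compound (up to 57.5 uM final), then substrate plus GAPDH/TPI/NAD/arsenate coupling system with diaphorase/resazurin was added; resorufin fluorescence (525/598 nm) was read after 20 min.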
LmPK inhibitor – qHTS Assay for Inhibitors of Leishmania Mexicana Pyruvate Kinase (LmPK). Potency, µM (highest dose often 57.5 µM), inactives show at the top dose activity change, negative = inhibition, most hits filed as inhibitors. AID 1721, 2009. Q27686. purified LmPK, Kinase-Glo ATP luminescence, 1 h. 0.37% of 290,000 active; further: potency means the concentration at half of the fitted maximal effect; on the % scale 0 is the no-effect control and ±100 the full control effect
Target sequence (Q27686 whole entry, looked up): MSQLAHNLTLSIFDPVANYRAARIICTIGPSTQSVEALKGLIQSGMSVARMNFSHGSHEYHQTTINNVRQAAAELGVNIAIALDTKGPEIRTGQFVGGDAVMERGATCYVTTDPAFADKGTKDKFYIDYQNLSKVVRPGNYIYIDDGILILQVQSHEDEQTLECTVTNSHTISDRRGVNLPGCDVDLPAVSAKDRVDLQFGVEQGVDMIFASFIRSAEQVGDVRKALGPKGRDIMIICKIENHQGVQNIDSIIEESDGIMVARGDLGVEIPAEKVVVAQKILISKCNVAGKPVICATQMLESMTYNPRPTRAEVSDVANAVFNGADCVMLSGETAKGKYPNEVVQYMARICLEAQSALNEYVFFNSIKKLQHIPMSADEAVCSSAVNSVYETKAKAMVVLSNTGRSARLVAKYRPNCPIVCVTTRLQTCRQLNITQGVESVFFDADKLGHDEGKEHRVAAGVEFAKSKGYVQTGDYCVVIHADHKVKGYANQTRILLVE
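In 50 mM imidazole pH 7.2 with 7 mM MgCl2, LmPK (0.1 nM) turned over PEP (0.5 mM) and ADP (0.1 mM) for 1 h at room temperature. Luciferase read-out of ATP.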
Tb PYK inh – qHTS of Trypanosoma Brucei Inhibitors; 0.12% of 410,000 active; TbPYK enzyme, Kinase-Glo Plus ATP luminescence, 45 min; Potency, µM (titrated, usually from 76.8 µM), for inactives: at the highest dose activity, negative = inhibition, most hits filed as inhibitors; pyruvate kinase (Trypanosoma brucei), Q57TT1; further: potency means the concentration at half of the fitted maximal effect; on the % scale 0 is the no-effect control and ±100 the full control effect; nearly all actives have a fitted effect of over 50% in size
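Luminescent Kinase-Glo Plus end-point after 45 min room-temperature reaction of T. brucei pyruvate kinase started with 130 uM ADP (final). Buffer TEA 50 mM pH 7.2 with KCl, MgCl2, BSA, Tween-20; titration-based qHTS with fitted concentration-effect curves.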
Shiga inhibitor – A qHTS for Small Molecule Inhibitors of Shiga Toxin; inhibition, % at 38.7 µM; Vero cells, Shiga toxin protein synthesis inhibition reporter; 9.2% of 290,000 active; in the data active means inhibition mostly above about 28%, no sharp cut-off; inactive means mostly below about 43%; further: 0% is about no effect
CHX counter – Cycloheximide Counterscreen for Small Molecule Inhibitors of Shiga Toxin | max response, % | 12% of 300,000 active | cell reporter, cycloheximide protein synthesis inhibition counterscreen; in the data active means max response mostly above about 13%, no sharp cut-off; inactive means mostly below about 14%; further: read at 38.3 µM for the half of the compounds with a filed dose; 0% is about no effect
Sm TGR block – qHTS Assay for the Inhibitors of Schistosoma Mansoni Peroxiredoxins; 3% of 360,000 active; AID 485364, 2010; Schistosoma mansoni thioredoxin glutathione reductase (TGR), Q962Y6; Potency, µM (top dose mostly 114 µM), inactives show at the highest dose activity change, negative = inhibition, usual class: inhibitors; purified TGR, DTNB reduction, TNB absorbance 405 nm; further: potency means the concentration at half of the fitted maximal effect; on the % scale 0 is the no-effect control and ±100 the full control effect; nearly all actives have a fitted effect of over 60% in size
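First, TGR (20 nM dispensed) and NADPH were mixed with compound. Second, a 15 min room-temperature incubation followed. Third, further NADPH and then DTNB were added to start the reaction. Finally, TNB absorbance was monitored kinetically.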
* hit, by the source's call; ? = inconclusive; · = no result given; [ ] = dose if it differs, or a comment. Unless noted, the call rests on the fitted dose curve; in most records, active means well fitted curve in the direction sought with a large enough effect; inconclusive means small, poorly fitted or top-dose-only effect, or another doubt; inactive means no such curve, though single readings can be large; an effect the other way counts as inactive or inconclusive.

SMILES	FBPA Giardia inh	LmPK inhibitor	Tb PYK inh	Shiga inhibitor	CHX counter	Sm TGR block
CC(C)CCNC(=O)Cn1nc(N2CCN(c3ccccc3)CC2)ccc1=O	·	·	3%	·	·	0%
O=C(OCCOc1ccccc1)c1cccc(S(=O)(=O)N2CCOCC2)c1	·	·	1%	·	·	-2%
O=C(NCC(c1cccnc1)N1CCN(Cc2ccccc2)CC1)C(=O)Nc1ccc(Cl)cc1 (stereo not drawn)	·	·	5%	·	·	6%
CCOc1ccc(Cc2nc(-c3nonc3N)no2)cc1OCC	-3%	-4%	-4%	19	2	0%
S=C(N/N=C/c1ccc2ncccc2c1)Nc1cccnc1	-20%	-1%	-2%	66	23*	2%
COc1ccc(NC(=O)CS(=O)(=O)c2cn(CC(=O)N3CCOCC3)c3ccccc23)cc1OC	·	-1%	?	-9	-2	-10%
O=C(COc1ccc([N+](=O)[O-])cc1)Nc1cccc2cccnc12	·	·	-6%	·	·	7%
COc1ccc2nc(/N=C/c3c(C)[nH]n(-c4ccc(C)cc4)c3=O)sc2c1	12%	13µM*	-23%	14	17*	1%
COc1ccc(CC(=O)Nc2ccc(C#N)c(Cl)c2)cc1S(=O)(=O)N1CCOCC1	·	-10%	-12%	-11	5	13µM*
COC(OC)c1ccnc(-c2ccc(OC(=O)c3cccs3)cc2)n1	-6%	-3%	-3%	61*	26*	-5%
CCOC(=O)c1sc(N(Cc2ccccc2)C(=O)CCl)nc1C	·	0%	-11%	-5	6	25µM*
O=C(N/N=C/c1c[nH]c2ccccc12)c1cccc(Cl)c1	2%	-7%	1%	46*	47*	10%
COc1cccc(OC(=O)CSc2nnc(-c3cccs3)o2)c1	·	·	-2%	·	·	-2%
CCCCn1nnc(NC(=O)c2cc3ccccc3o2)n1	2%	-10%	-5%	42*	44*	3%
COc1ccc(CNc2nc3nc(C)c(Cl)c(C)n3n2)cc1	0%	3%	8%	56*	35*	2%
COC(=O)Cc1csc(Nc2ccccc2Cl)n1	-8%	-5%	3%	52*	36*	-11%
Cc1cccc(Nc2nc(-c3ccc(F)cc3)cs2)n1	-2%	-7%	-1%	105*	46*	6%
CN(C)c1ccc(N=Nc2ccc3ncccc3c2)cc1	·	·	-4%	·	·	·
C/C(=N\NC(=O)c1cccc(N/N=C(\C)c2ccccc2)c1)c1ccccc1	-2%	-12%	-4%	144*	72*	-4%
Cc1cccc(C(=O)N/N=C/c2ccccn2)c1	13%	-4%	5%	91*	25*	-11%
Cc1ccc(-c2csc(NC(=O)CN3C(=O)CCC3=O)n2)cc1	-5%	-1%	0%	17	14	-2%
Cc1cc(C)c(S(=O)(=O)NCC(c2ccc(N(C)C)cc2)N2CCc3ccccc32)c(C)c1 (stereo not drawn)	·	·	-5%	·	·	-7%
CCCCOc1ccc(-c2nonc2NC(=O)c2ccco2)cc1	·	·	2%	·	·	-3%
S=c1[nH]nc(-c2cc3c(s2)-c2ccccc2CC3)o1	15%	-14%	-35%	56*	30*	-1%
O=c1[nH]c2ccccc2c(O)c1-[n+]1ccccc1	-19%	-6%	-6%	43	-1	11%
SMILES	FBPA Giardia inh	LmPK inhibitor	Tb PYK inh	Shiga inhibitor	CHX counter	Sm TGR block
COCCNC(=O)C(c1ccccc1)N(C(=O)Cn1nnc2ccccc21)c1cccnc1 (stereo not drawn)	-3%	-2%	-13%	18	3	-1%
CCN(CC)CCOCCOC(=O)C(CC)(CC)c1ccccc1 (tested in a mixture with another compound)	·	·	-1%	·	·	·
O=C(Nc1cccc(NC(=O)c2cccc(F)c2)n1)c1cccc(F)c1	-11%	-6%	2%	70*	23*	-8%
Cc1ccc(O)c(C=Nc2cc(C)ccc2O)c1	-22%	-2%	2%	67	15*	-25%
CC(=O)C(O)C(c1ccccc1)c1c(O)c2ccccc2oc1=O (stereo not drawn)	12%	·	·	-5	-9	·
COc1cccc(C(=O)Nc2cccc(C(=O)OCc3cc(=O)n4c(C)csc4n3)c2)c1	·	·	3%	·	·	4%
COc1ccc(-c2noc(CCCc3ccccc3)n2)cc1OC	-4%	-2%	-12%	21	12*	-4%
N#Cc1cc2c([nH]c1=S)CCCC2	-8%	14%	5.6µM*	50*	33*	0%
COc1cc(CN(C(=O)c2cc3ccccc3oc2=O)C2CCS(=O)(=O)C2)cc(OC)c1OC (stereo not drawn)	2%	0%	-9%	30	28*	-9%
CN(C(=O)CSc1nc2ccccc2[nH]1)c1ccc(F)cc1	·	·	-8%	·	·	0%
CCc1ccc(NC(=O)COc2cccc(-n3cnnn3)c2)cc1	-1%	-3%	2%	17	8	20%
CCC(C)NC(=O)Cc1c(C)c2cc3c(cc2oc1=O)OC(C)(C)CC3 (stereo not drawn)	2%	-2%	-3%	63*	40*	2%
O=C(NCC1CC1)[C@H]1C[C@@H]1[C@H](NP(=O)(c1ccccc1)c1ccccc1)c1ccccc1	19%	·	·	·	·	·
Cn1c(-c2ccc3c(c2)OCO3)cnc1NCc1ccccc1	·	-2%	29%	56	39*	4%
CCN(CC)C(=O)CC(c1ccccc1)c1ccco1 (stereo not drawn)	2%	-1%	-2%	14	-2	?
COc1ccccc1CNC(=O)c1ccc(Br)o1	2%[89.2 µM]	1%	-8%	-12	7	-3%
COc1cccc(NC(=O)CSc2nnc(-c3ccc(C)cc3)o2)c1	1%	10%	-6%	45*	28*	-1%
CC(=C/c1ccccc1)/C=N/n1c(C)n[nH]c1=S	20%	3%	2%	47	30*	2%
COc1cc(C(=O)Nc2nc3c(s2)Cc2c(Br)ccc(OC)c2-3)cc(OC)c1OC	·	·	-10%	·	·	-11%
Cc1ccc(Cn2cnc3ccccc32)cc1	5%	-2%	-1%	18	7	2%
O=Nc1c2cc(-c3ccccc3)[nH]nc-2c2ccccc12	-1%	?	?	101*	37*	-4%

Source: PubChem
